Screening data (PubChem BioAssay)
Nrf2 inh: inhibitors of Nrf2 signaling | A549 ARE-Fluc reporter, luciferase luminescence, 18-24 h | Potency, µM (doses to about 46 µM), for the others: at the highest dose activity change, negative = inhibition, usual class: inhibitors | 360,000 compounds, 2.1% hits | AID 504444; also: % is scaled to controls: 0 for no effect and ±100 for the full control effect; nearly all actives have a fitted effect of over 60% in size
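A549 ARE_Fluc cells (5000/well, 5% FBS OPTI-MEM) pre-incubated 2 h, then treated with compounds 18-24 h at 37C/5% CO2 in concentration-response. CellTiter-Fluor viability read first; BugLite luciferase luminescence after 15 min at room temperature gives Nrf2 activity.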
TGFb SMAD3 inh: inhibitors of TGF-b signaling; HepG2 CAGA-GFP TGF-b/SMAD3 reporter, GFP fluorescence, 18 h; TGF-beta stimulated, 500 pg/mL final; Potency, µM (series often up to 46.1 µM), without a hit: at the top dose activity, negative = inhibition, hits mostly inhibitors; 410,000 compounds, 1.2% hits; also: % is scaled to controls: 0 for no effect and ±100 for the full control effect; nearly all actives have a fitted effect of over 65% in size
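HEPG2 CAGA-GFP, 1000 cells/well; 2 h settle, 37 C; cpd via pin tool; TGF-b 500 pg/mL final; 18 h, 37 C; GFP imaging ex488/em500-530; %Activity normalised to -TGF-b and +DMSO controls; CRC fit, curve class.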
A549 viability: kills or reduces viability of A549 cells in Nrf2 counter-screen. A549 ARE-Fluc cells, CellTiter-Fluor viability, 18-24 h. Potency, µM (top dose mostly 46 µM), inactives show at the highest dose activity change, negative = cytotoxicity, most hits filed as inhibitors. 390,000 compounds, 0.16% hits. AID 504648; also: % is scaled to controls: 0 for no effect and ±100 for the full control effect
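Cytotoxicity counterscreen: CellTiter-Fluor fluorescence was measured in A549 ARE_Fluc cells after 18-24 h of compound exposure in a concentration series. The subsequent BugLite luminescent read reports ARE-luciferase activity.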
Nrf2 ARE act: activators of Nrf2 (ARE) signaling; AREc32 ARE-luciferase reporter (MCF7-derived line), luminescence, 24 h; Potency, µM (top dose mostly 46.1 µM), for inactives: top-dose activation, most hits filed as activators; 410,000 compounds, 0.31% hits; AID 624171; also: % of control where 0% means no effect; nearly all actives have a fitted effect of over 65% in size
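Each well held 1000 AREc32 cells, which were incubated with compound for 24 hr at 37 deg C after overnight attachment, and ARE reporter activity was quantified by firefly luciferase luminescence.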
HepG2 viability: kills HepG2 cells in TGF-b inhibitor counter-screen; HepG2 CAGA-GFP viability, ATP luminescence, 18 h; Potency, µM (top dose mostly 46.1 µM), for inactives: at the highest dose activity change, negative = cytotoxicity, actives largely listed as cytotoxic; 410,000 compounds, 0.76% hits; AID 588856
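HepG2 CAGA-GFP cells (1000/well, DMEM with 1% FBS) received compound, then TGF-beta at 500 pg/mL final, and were incubated 18 hours at 37 degrees C. Viability was read by CellTiter-Glo luminescence. Media-only wells were set as complete cell-killing and DMSO as no toxicity.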
* hit, by the source's call; ? = inconclusive; . = no result shown; ! = not active in a repeat; [ ] = dose if it differs, or a comment. In the library only some 3.6% were active in any assay of this set; here they are far more common. Calls follow the shape of the dose curve; as a rule, active = well fitted curve in the direction sought with a large enough effect; inconclusive = small, poorly fitted or top-dose-only effect, or another doubt; inactive = no such curve, though single readings can be large; an effect the other way counts as inactive or inconclusive. Potency is read from the fitted curve at half-maximal effect.

SMILES	Nrf2 inh	TGFb SMAD3 inh	A549 viability	Nrf2 ARE act	HepG2 viability
CCC(C)Sc1ccc(-c2nc3ccccn3c2NCc2ccccc2)cc1OC (stereo unspecified)	?	13µM*	-16%	-5%	-60%
Cc1nc2cc(-c3cccc(F)c3)nn2c(C)c1CCC(=O)NC(C)CCc1ccco1 (stereo unspecified)	0.82µM*	?	0%	1%	-42%
COc1ccc(Nc2ncc(C(=O)Nc3ccc(F)cc3F)c3ccccc23)cc1	-4%[9.27 µM]	13µM*	0%	15%	-35%
C/C(=N\Nc1cc(C)nc(-c2ccccc2O)n1)c1ccccc1	2%	-11%	0%	0%[9.22 µM]	-19%
CCc1ccc(S(=O)(=O)Nc2cc(SCC(=O)O)c(O)c3ccccc23)cc1	-24%	?	-6%	-4%	18µM*
O=C(Nc1ccccc1C(=O)N1CCCCC1)c1cccc(S(=O)(=O)N2CCOCC2)c1	9%	6%	7%	-1%	5%
O=S(=O)(Nc1ccc2c(c1)nc1n2CCN(Cc2ccccc2)C1)c1ccc(Cl)cc1	13µM*	-7%	?	-1%	-17%
O=C(Nc1ccsn1)c1ccc(Cl)cc1Cl	17%	0%	19%	-1%	-15%
Cc1ccccc1C1=CCN(c2ncc(NC(=O)c3ccc(Cl)cc3)cc2C(=O)O)CC1	.	0%	5%	4%	0%
O=C(/C=C/c1ccco1)NC(=S)Nc1ccccc1O	?	-15%	3%	26%	-26%
Cc1ccc([N+](=O)[O-])cc1-c1ccc(/C=N/NC(=O)c2cc3c(ccc4ccccc43)o2)o1	2%	-31%	1%	0%	3%
CCN(CC(=O)Nc1ccc(OC)cc1)C(=O)Cc1coc2cc(C)c(C)cc12	-9%	0%	-11%	0%	11µM*
C=C(c1ccccc1C)[n+]1ccccc1	18µM*	6%	-12%	0%	-41%
COc1ccc(Nc2nc(N)nc(CSc3n[nH]c(-c4ccccc4)n3)n2)cc1	-28%	12%	0%	3%	-14%
CCCOC(=O)c1ccc(Oc2c(-c3ccc(OCC)cc3O)n[nH]c2C)cc1	?	11µM*	?	-1%	11µM*
O=[N+]([O-])c1ccc(Sc2nnnn2-c2ccccc2)nc1	-2%	16µM*	?	-3%	-94%
CCN1C(=O)/C(=C\c2ccco2)C(C(=O)OC)=C1C	-12%	-2%	-5%	10µM*	-10%
CCOc1cccc(CNc2ccc(O)cc2)c1OCc1ccccc1Cl	0%	13µM*	3%	?	16µM*!
CC(C)CC(=O)Nc1nc2ccc(S(C)(=O)=O)cc2s1	-3%	-15%	-6%	0%	11µM*
Cc1ccccc1S(=O)(=O)Cc1ccc(C(=O)NC2CC2)o1	21µM*	-12%	?	0%	-23%
NC(=O)c1cccc(NC(=O)Nc2ccc(Cl)cc2)c1	0%	-13%	-5%	5%	-3%
CC(=O)c1cccc(NC(=O)C(C)n2c(=O)cc(C)c3c(C)nn(-c4ccccc4)c32)c1 (stereo unspecified)	?	2%	-2%	-1%	1%
CCCn1c(N/N=C\C=C\c2ccccc2)nc2c1c(=O)[nH]c(=O)n2C	9.2µM*	-15%	0%	10%	-29%
CCOc1ccc(NC(=O)CSc2nc(=O)n(CCN3CCOCC3)c3c2CCCC3)cc1	1%	-16%	-1%	-1%	-2%
CCOc1ccccc1NC(=O)CCNS(=O)(=O)c1ccccc1	10%	-10%	-3%	0%[9.22 µM]	5%
C/C(=N\Nc1ncnc2sc(C)c(C)c12)c1ccccn1	?	-8%	23µM*	23%	-88%
